Consider 53 compounds from ChEMBL document CHEMBL4513216, “Probing the Open Global Health Chemical Diversity Library for Multistage-Active Starting Points for Next-Generation Antimalarials” (ACS Infect Dis, 2020).

Out of some 69,000 compounds screened, about 8,600 (12%) showed an effect of 50% or more. The full list was thinned out, with strong results kept by preference.

The assay deals with Plasmodium berghei. Put plainly: Screen against P. berghei liver stage (PbLuc), transformed with Luciferase, at 10uM. To be noted: tested at 10 uM. The format is functional, HepG2.
On to `O=C(NC1CC1)[C@@H]1CCO[C@@H]2CCN(Cc3ccsc3)C[C@H]21`, for which the INHIBITION is recorded as 27.3%.

For `COc1ccc(CN(Cc2cn(C)nc2C)CC2CCCO2)c(OC)c1` (stereo not drawn), the INHIBITION was determined as 21.9%.

Take `CC(C)CCN(C(=O)c1cccc(NC(N)=O)c1)C1CC1`: the INHIBITION came to 12.4%.

Regarding `CC(C)CNC(=O)CNC(=O)NC(C)COc1ccccc1F` (stereo not drawn), the INHIBITION is -24.5%.

In the case of `Cc1ccc(C(=O)N2CCC3(CCCN(c4ccc(C)nn4)C3)C2)cn1` (stereo not drawn), the INHIBITION was 18.6%.

`Cc1ccc(C)c(NC(=O)N(C)Cc2cnn(C)c2)c1`: the INHIBITION is reported as 39.8%.

Consider `CCc1nnc2n1CCN(CC(=O)Nc1cc(C)nn1C)C2`, for which the INHIBITION is given as 45.6%.

For `O=C(C1NCCc2[nH]cnc21)N1CCC2(CC1)CNc1ccccc12` (stereo not drawn), the INHIBITION is listed as -15.8%.

Consider `COc1ccc(NC(=O)N2CCC(c3nnc[nH]3)CC2)cc1C`, for which the INHIBITION is 37.6%.

For the compound `O=S(=O)(NCCCn1cncn1)c1ccc2c(c1)OCCCO2`, the INHIBITION is 49%.

Consider `O=C(c1cc[nH]n1)N1CCc2c(nc(N3CCCCC3)[nH]c2=O)C1`, for which the INHIBITION is 3.91%.

On to `C[C@]1(O)CN(Cc2ncc[nH]2)CC[C@@H]1Oc1cccc(F)c1`, for which the INHIBITION came to 61.9%.

For `CNS(=O)(=O)c1cccc(C(C)NCc2ccc(C)c(C)c2)c1` (stereo not drawn), the INHIBITION amounted to 62.8%.

For the compound `Cc1ccc(F)c(NC(=O)CCC(=O)N(C)Cc2nc(C)c[nH]2)c1`, the INHIBITION was 53.9%.

With `Cc1nn(C)c(N2CCOCC2)c1CNC1CCC(O)CC1` (stereo not drawn), the INHIBITION came out at 9.14%.

As for `COc1cccc(CN2CCC(c3cc(O)nc(C)n3)C2)c1` (stereo not drawn), the INHIBITION was 47.8%.

Consider `COc1ccc2c(c1)NC(=O)C2OC(=O)CC(C)(C)C` (stereo not drawn), for which the INHIBITION worked out at 44%.

Turning to `O=S1(=O)CCC(S(=O)(=O)c2cccc(S(=O)(=O)N3CCCC3)c2)C1` (stereo not drawn), the INHIBITION was 36.3%.

As for `CC(=O)c1cccc(NC(=O)CN2CCCC(C3OCCO3)C2)c1` (stereo not drawn), the INHIBITION is 53.4%.

For `CC(C)Cc1nc(CN(C)CCOc2ccccc2F)no1`, the INHIBITION turned out to be 34.7%.

For the compound `CCc1ccc(S(=O)(=O)N2CCCC3(CCCN3S(C)(=O)=O)C2)cc1` (stereo not drawn), the INHIBITION was -12.2%.

Regarding `COCCN1CCc2ncnc(OC(C)C)c2CC1`, the INHIBITION is 37.5%.

Turning to `CNc1cc(C)nc(C2CN(Cc3cc[nH]n3)CCO2)c1` (stereo not drawn), the INHIBITION worked out at 67.7%.

`O=C(c1ccn(COc2ccc(F)cc2)n1)N1CCCCCC1`: the INHIBITION was -24.6%.

For the compound `Cc1cc(C)n(CC2CCCN2C(=O)CCc2ccco2)n1` (stereo not drawn), the INHIBITION is 27.25%.

In the case of `O=C(NCC1CCC(c2nnc(-c3cccnc3)o2)CC1)C1CC1` (stereo not drawn), the INHIBITION stood at 50.8%.

Take `Cc1nn(C)c(C)c1CNCc1cccnc1N1CCOCC1`: the INHIBITION stood at 22.5%.

For the compound `CCN1CCOC(CNCc2ccc(OCc3ccccn3)cc2)C1` (stereo not drawn), the INHIBITION is 3.5%.

Regarding `CC(=O)Nc1nc(C(=O)N2CCCC2c2noc(C(C)C)n2)cs1` (stereo not drawn), the INHIBITION was determined as 40.9%.

With `Cc1cc(N2CCC(CO)(CC3CCCCO3)CC2)c2ccccc2n1` (stereo not drawn), the INHIBITION was 47.6%.

In the case of `O=C(c1ccc(N2CCCCCC2)nn1)N1CCc2ccccc21`, the INHIBITION was -30%.

Turning to `Cc1cc(=O)[nH]c(-n2nc(C)c(CCC(=O)NCc3cccs3)c2C)n1`, the INHIBITION came to 72.2%.

`CO[C@H]1CC[C@H]2[C@H]1OCCN2Cc1ccc(F)cc1`: the INHIBITION is listed as -40.9%.

`CS(=O)(=O)NCC1(c2ccccc2Br)CC1`: the INHIBITION stood at 46.6%.

As to `COC(=O)c1ccc(C(=O)N2CCc3c(ncn3C3CC3)C2)cc1`, the INHIBITION was determined as -36.95%.

Consider `Cc1csc(CN2CC[C@H]3C[C@@H](c4nnc(C)[nH]4)O[C@@H]3C2)n1`, for which the INHIBITION stood at 72.3%.

Regarding `Cc1nn(C)c(C)c1C1COCCN1C(=O)c1ccc(Cl)o1` (stereo not drawn), the INHIBITION is recorded as -16%.

With `Cc1cnc2c(S(=O)(=O)NC3CCS(=O)(=O)C3)cccc2c1` (stereo not drawn), the INHIBITION turned out to be 10%.

Regarding `Cc1ccc(CN2CCN(C(=O)c3ccc(Br)o3)CC2)cc1`, the INHIBITION is 92.8%.

For `CC(=O)Nc1ccc(-c2ccccc2CCN)cc1`, the INHIBITION is -2.43%.

As for `Cc1nc(-c2cnn(C)c2)nc2c1CN(C(=O)c1cccnc1)CC2`, the INHIBITION turned out to be -4.99%.

Take `FC(F)(F)C1CN(Cc2cnc3c(-c4ccccc4)cnn3c2)CCO1` (stereo not drawn): the INHIBITION was 25.9%.

`c1ccc2sc(N3CCCC(Cn4cncn4)C3)nc2c1` (stereo not drawn): the INHIBITION is recorded as 54.5%.

On to `Cc1cc(CN2CC[C@H]3C[C@H](C(=O)N4CCC(C)CC4)O[C@H]3C2)no1`, for which the INHIBITION is listed as 34.7%.

As for `O=C(C1CCOC1)N1CCc2ncnc(NC3CCC3)c2CC1` (stereo not drawn), the INHIBITION was found to be 51.3%.

With `Cc1cc(C)n(CC2CCCN2CCC(=O)Nc2cc(C)on2)n1` (stereo not drawn), the INHIBITION is on record as 11.4%.

Consider `Fc1ccc(CN2CCc3ncnc(C4CC4)c3CC2)cc1`, for which the INHIBITION is on record as 39.5%.

In the case of `Cn1cc(CN2CCOC[C@H]2c2nc(C(C)(C)C)co2)c2ccccc21`, the INHIBITION came to 10%.

`CNC(=O)[C@@H](c1ccccc1)N1CCC[C@H]1C(=O)NC1CCCCC1`: the INHIBITION is listed as 30.9%.

In the case of `Cc1cc(C)n(CC(=O)N2CCC(c3nc(C(C)C)no3)CC2)n1`, the INHIBITION is -6.42%.

Turning to `CC(C)OCCC(=O)N1CCN(CC(O)c2ccccc2)CC1` (stereo not drawn), the INHIBITION amounted to -12.5%.

Consider `COc1cccc(CC2CN(C3CCCCC3)CCO2)c1` (stereo not drawn), for which the INHIBITION was 36.2%.

Regarding `N#Cc1cccc(OCCN2CCOC(Cn3cccn3)C2)c1` (stereo not drawn), the INHIBITION is 0.411%.
